# Reference: the supplement of paper PMC8728848
# Many of the other results were omitted from the sample, so the strongest signals are more common in it than they were.
# What was measured:
# Assay in all cases: glycan array binding signal (z-score within array); higher = stronger binding
# Conditions in all cases: glycan notation: IUPAC condensed, linker removed; mutation: R343V
# [1] = target: Fuc(a1-2)Gal(b1-4)Glc6S
# Outline: (§1)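 The binding signal is a Z-score computed within each array. Data were drawn from 3228 arrays in the Consortium for Functional Glycomics database, restricted to those with a known protein sequence. Scores were averaged over arrays of the same protein sequence at different concentrations or buffers, and over linkers, and negative values can be taken as non-binding.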
# [2] = target: Fuc(a1-2)Gal(b1-4)GlcNAc(b1-3)Gal(b1-4)GlcNAc
# Outline: as §1
# [3] = target: Fuc(a1-2)Gal6S(b1-4)Glc6S
# Outline: as §1
# [4] = target: Fuc(a1-2)[Gal(a1-3)]Gal(b1-4)GlcNAc
# Outline: as §1
# [5] = target: Fuc(a1-2)[GalNAc(a1-3)]Gal(b1-3)GlcNAc
# Outline: as §1
# [6] = target: Fuc(a1-3)GlcNAc
# Outline: as §1
# [7] = target: Gal(b1-3)Gal(b1-4)GlcNAc
# Outline: as §1
# [8] = target: Gal(b1-3)GalNAc(b1-4)Gal(b1-4)Glc
# Outline: as §1
# [9] = target: Gal(b1-3)[Fuc(a1-4)]GlcNAc(b1-3)Gal(b1-4)[Fuc(a1-3)]GlcNAc
# Outline: as §1
# [10] = target: Gal(b1-3)[Neu5Ac(a2-6)]GlcNAc(b1-6)Gal(b1-4)Glc
# Outline: as §1
# [11] = target: Gal(b1-4)GlcNAc(b1-6)GalNAc
# Outline: as §1
# [12] = target: Gal3S(b1-4)Glc6S
# Outline: as §1
# [13] = target: Gal3S6S(b1-4)GlcNAc6S
# Outline: as §1
# [14] = target: GlcA(b1-6)Gal
# Outline: as §1
# [15] = target: GlcNAc(b1-2)Man(a1-3)[GlcNAc(b1-2)Man(a1-6)]Man(b1-4)GlcNAc(b1-4)GlcNAc
# Outline: as §1
# [16] = target: GlcNAc(b1-3)Gal(b1-3)GalNAc
# Outline: as §1
# [17] = target: GlcNAc(b1-3)[GlcNAc(b1-4)][GlcNAc(b1-6)]GlcNAc
# Outline: as §1
# [18] = target: GlcNAc(b1-4)Gal(b1-4)GlcNAc
# Outline: as §1
# [19] = target: GlcNAc(b1-4)[GlcNAc(b1-6)]GalNAc
# Outline: as §1
# [20] = target: Kdn(a2-3)Gal(b1-3)GlcNAc
# Outline: as §1
# [21] = target: Man(a1-2)Man(a1-3)[Man(a1-6)]Man(a1-6)[Man(a1-2)Man(a1-3)]Man(b1-4)GlcNAc(b1-4)GlcNAc
# Outline: as §1
# [22] = target: Man(a1-3)[Man(a1-6)]Man(a1-6)[Man(a1-2)Man(a1-3)]Man(b1-4)GlcNAc(b1-4)GlcNAc
# Outline: as §1
# [23] = target: Man(a1-3)[Man(a1-6)]Man(a1-6)[Man(a1-3)]Man(b1-4)GlcNAc(b1-4)GlcNAc
# Outline: as §1
# [24] = target: Neu5Ac(a2-3)Gal(b1-4)GlcNAc(b1-3)Gal(b1-3)GlcNAc
# Outline: as §1
# [25] = target: Neu5Ac(a2-6)Gal(b1-4)GlcNAc6S
# Outline: as §1
# [26] = target: Neu5Ac(a2-8)Neu5Ac(a2-3)Gal(b1-4)Glc
# Outline: as §1
# [27] = target: Neu5Ac(a2-8)Neu5Ac(a2-8)Neu5Ac(a2-3)Gal(b1-4)Glc
# Outline: as §1
binder,measurement,setting,value
Surfactant Protein D (Human); Neck + Carbohydrate Recognition Domain (NCRD) (Homo sapiens) (protein) MLLFLLSALVLLTQPLGYLEAEMKTYSHRTMPSACTLVMCSSVESGLPGRDRDGREGPRGEKGDPGLPGAAGQAGMPGQAGPVGPKGDNGSVGEPGPKGDTGPSGPPGPPGVPGPAGREGALGKQGNIGPQGKPGPKGEAGPKGEVGAPGMQGSAGARGLAGPKGERGVPGERGVPGNTGAAGSAGAMGPQGSPGARGPPGLKGDKGIPGDKGAKGESGLPDVASLRQQVEALQGQVQHLQAAFSQYKKVELFPNGQSVGEKIFKTAQFVKPFTEAQLLCTQAGGQLASPRSAAENAALQQLVVAKNEAAFLSMTDSKTEGKFTYPTGESLVYSNWAPGEPNDDGGSEDCVEIFTNGKWNDVACGEKRLVVCEF,glycan array binding signal (z-score),[1],-0.514
same,glycan array binding signal (z-score),[2],1.5
same,glycan array binding signal (z-score),[3],-0.304
same,glycan array binding signal (z-score),[4],-0.508
same,glycan array binding signal (z-score),[5],-0.559
same,glycan array binding signal (z-score),[6],3.11
same,glycan array binding signal (z-score),[7],-0.562
same,glycan array binding signal (z-score),[8],-0.463
same,glycan array binding signal (z-score),[9],2.11
same,glycan array binding signal (z-score),[10],-0.498
same,glycan array binding signal (z-score),[11],-0.546
same,glycan array binding signal (z-score),[12],-0.317
same,glycan array binding signal (z-score),[13],-0.189
same,glycan array binding signal (z-score),[14],-0.463
same,glycan array binding signal (z-score),[15],3.08
same,glycan array binding signal (z-score),[16],1.72
same,glycan array binding signal (z-score),[17],3.11
same,glycan array binding signal (z-score),[18],3.13
same,glycan array binding signal (z-score),[19],2.16
same,glycan array binding signal (z-score),[20],-0.504
same,glycan array binding signal (z-score),[21],2.61
same,glycan array binding signal (z-score),[22],3.01
same,glycan array binding signal (z-score),[23],3.27
same,glycan array binding signal (z-score),[24],-0.489
same,glycan array binding signal (z-score),[25],-0.319
same,glycan array binding signal (z-score),[26],-0.47
same,glycan array binding signal (z-score),[27],-0.49
